Test in all cases: NCI-60 one-dose screen, 48 h (100 = growth as untreated, 0 = no growth, -100 = all killed)
What all share (settings): 10 µM

The subject of assay [1] is NCI-H23 lung.
Assay [2] has as its system NCI-H226 lung.
For assay [3], the system named is NCI-H322M lung.
Assay [4] relates to HOP-62 NSCLC.
Assay [5] has as its system NCI-H460 lung.
Assay [6] concerns HOP-92 NSCLC.
For assay [7], the system named is NCI-H522 lung.
Assay [8] concerns A549/ATCC NSCLC.
The subject of assay [9] is 786-0 renal.
Assay [10] has as its system COLO 205 colon.
Assay [11] has as its system DU-145 prostate.
The test system of assay [12] is K-562 leukemia.
Assay [13] has as its system MALME-3M melanoma.
In assay [14] the test system is MDA-MB-231 breast.
Assay [15] has as its system SF-268 CNS.
The subject of assay [16] is SF-295 CNS.
In assay [17] the test system is SF-539 CNS.
The subject of assay [18] is UACC-257 melanoma.
Assay [19] relates to M14 melanoma.

Drawing on PubChem BioAssay (NCI), this text covers growth for six compounds.

SMILES strings stand for the structures. The panel holds about 83,000 compounds, 20% with a hit somewhere; the sample as a whole holds those more often.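 Assay: single dose, 48 h. Readout: percent growth (0 = no net growth; negative = cell death). Active: <10.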 A number with no mark means an inactive call. Activity calls are given as the source filed them.

For the compound `Cc1noc2c(Cc3ccc([N+](=O)[O-])cc3)nn(CC(=O)N/N=C/c3ccc(Cl)cc3)c(=O)c12`, the growth in assay [1] was 57.9%; in [2], 8.93% (active); in [3], 62.5%; in assay [4], 16.9%; in [5], 46.2%; in [6], -20.2% (active). For the same compound, the growth in assay [7] was 69.5%; in assay [8] it was 40.1%; in assay [9], -19.5% (active); in assay [10], 79.3%; in [11], 61.6%; in assay [12] it was 72.8%. In addition, the growth in [13] is 36.9%; in assay [14] it was 4.43% (active); in assay [15], 23.5%; in [16] it was 70.1%; in assay [17], 8.2% (active); in assay [18] it was 81%. For the same compound, in assay [19], the growth was 68.1%.
As to `Clc1cccc(N/N=C/c2c[nH]c3ccccc23)n1`, the growth in assay [1] is 57.3%; in assay [2] it was 50.7%; in [3], 65.9%; in [4], 46.9%; in assay [5], 28.9%; in assay [6], -10.8% (active). The growth is 16.1% in [7]; 56.4% in [8]; 13.7% in [9]; 37.2% in assay [10]; 48.7% in [11]; 13.8% in [12]. For the same compound, the growth in [13] was 50.6%; in [14], -0.126% (active); in assay [15], 19.9%; in [16], 49.5%; in assay [17], 6.26% (active); in [18] it was 68%. The growth in assay [19] was 43.6%.
With `COc1cc(/C=C/C(=O)c2ccc(NC(=O)CSc3nnc(-c4c[nH]c5ccccc45)n3-c3ccccc3)cc2)cc(OC)c1OC`, the growth was 47.7% in assay [1]; 69.9% in [2]; 90.5% in assay [3]; 101% in assay [4]; 91.2% in [5]; 105% in [6]. For the same compound, the growth in [7] is 90.5%; in assay [8], 106%; in assay [9], 96.1%; in assay [10] it was 102%; in assay [11], 79.6%; in assay [12], 28.6%. Moreover, the growth in assay [13] is 95.2%; in assay [14], 64.2%; in assay [15], 85.4%; in assay [16], 74.3%; in [17], 60.8%; in assay [18] it was 106%. In addition, the growth in assay [19] was 81.1%.
For `COc1ccc(/C=C/C(=O)c2ccc(S(=O)(=O)NCCNc3nc(Nc4ccc(F)cc4)nc(N(C)C)n3)cc2)cc1`, the growth in assay [1] is 44.8%; in assay [2] it was 21.7%; in [3], 55.3%; in assay [4], 51.2%; in [5], 15.1%; in [6], -15.9% (active). Besides, the growth in assay [7] was 57.3%; in assay [8], 50.1%; in assay [9] it was 13.5%; in assay [10] it was 49.2%; in assay [11] it was 28.7%; in [12], 27.3%. Also, the growth in assay [13] was 49.3%; in assay [14], 29%; in assay [15], 25.8%; in assay [16] it was 23.3%; in [17], 41.7%; in [18], 47.9%. Further, the growth in assay [19] is 7.31% (active).
Regarding `COc1ccc(CN2[C@@H](C(=O)NCc3ccc(C(=O)NO)cc3)Cc3c([nH]c4ccccc34)[C@@H]2C)cc1`, the growth is 15.2% in assay [1]; 45.8% in assay [2]; 30.5% in [3]; 37.7% in assay [4]; 11.7% in assay [5]; 2.77% (active) in [6]. The growth in [7] was -5.15% (active); in assay [8], 41.6%; in assay [9], 39.7%; in assay [10] it was -12.6% (active); in assay [11] it was 18.6%; in [12], 12%. Besides, the growth in assay [13] is 0.926% (active); in assay [14], 13%; in [15] it was 24.8%; in assay [16] it was 6.57% (active); in assay [17], 17.2%; in [18], 32.1%. Moreover, the growth in assay [19] is 23.3%.
Consider `Cc1ccc2nc(COc3ccc(C(=O)NNC(=S)NCCc4ccccc4)cc3)[nH]c2c1`, for which the growth in assay [1] is 17.2%; in assay [2] it was 47.2%; in assay [3], 51.7%; in assay [4] it was 42.4%; in assay [5], 60.4%; in assay [6], 9.55% (active). The growth was 55% in [7]; 104% in assay [8]; 61% in assay [9]; 144% in [10]; 98.9% in assay [11]; 85.7% in [12]. Moreover, the growth in assay [13] is 64.8%; in assay [14], 29.6%; in assay [15], 33.6%; in [16] it was 79.3%; in assay [17], -1.98% (active); in assay [18] it was 103%. For the same compound, the growth in assay [19] was 106%.
